Pf Dd2 growth – inhibitors of Plasmodium falciparum Dd2 growth; P. falciparum Dd2 growth, SYBR Green, 72 h; Potency, µM (highest dose often 28.9 µM), inactives show at the highest dose activity, negative = inhibition, actives largely listed as inhibitors; 4.3% of 120,000 active; AID 1347417; active = well fitted inhibition curve with a large enough effect;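 note: plate controls were DMSO vehicle for no effect and reference drug for full effect; nearly all actives have a fitted effect of over 65% in size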
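Readout: SYBR Green fluorescence, 485 nm excitation, 535 nm emission, after ~16 h lysis at 37C. Before that, Dd2-infected red cells (2.5% hematocrit) grew 72 h with compound, 29 uM top final concentration.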
Numbers without * were called inactive; i = inactive; [ ] = dose if it differs, or a comment. The full list was thinned out, with hits kept by preference. Potency is the fitted concentration of half-maximal effect.

SMILES	Pf Dd2 growth
Cn1nccc1C(=O)N1[C@@H]2CC[C@H]1CC(NC(=O)c1ccc(F)cc1)C2 (stereo not given in full)	-20%
Fc1ccc(CN2Cc3[nH]cnc3C[C@H]2c2nc(-c3ccc(Cl)cc3)no2)cc1	-2%[44.1 µM]
CN(C)c1cccc(C(=O)NCCC2CCN(C(=O)Nc3cc(F)cc(F)c3)CC2)c1	-18%
O=[S+]([O-])(C1CC1)N1C2CCC1CN(c1ccc(C(F)(F)F)cc1)C2	5%
COc1cccc(CNC(=O)[C@@H]2C[C@@H](O)CN2C2CCN(C(=O)c3ccccc3)CC2)c1	-2%
COCC(=O)N1CCN2C(=O)c3cc(-c4ccc5c(c4)OCO5)ccc3NC(=O)[C@H]2C1	i
Cc1cccc(C)c1-c1nc(C(=O)N2CCC(C#N)CC2)n2ccccc12	3%
O=C(c1cccs1)N1CCCC1c1nc(C2CCOCC2)no1 (stereo not given)	-15%
COc1cccc(CN2C(=O)C3(CCOCC3)CC2c2nnnn2C(C)(C)C)c1 (stereo not given)	1%
O=C(Cc1ccsc1)Nc1cnc(-c2ccccc2)nc1	-4%
COc1ccc(C(=O)NC2CCN(c3cc(-c4ccccc4)[nH]n3)C2)c(OC)c1 (stereo not given)	4.5µM*
COc1ccc(NC(=O)N2c3ccccc3CC2c2nc(C(C)C)no2)c(OC)c1 (stereo not given)	-9%[5.79 µM]
O=C(O)CCC1CCN(S(=O)(=O)c2ccccc2F)CC1	-8%
CCCOc1ccc(CN2C[C@@H](CO)[C@H](c3ccccn3)C2)cc1	2.8µM*
Cc1ccc(-c2cn(C3CN(C(=O)C(C)CN4CCOCC4)C3)nn2)cc1 (stereo not given)	-15%
COc1cccc(-c2nc3c(c(SCC(=O)Nc4cccc(C)c4C)n2)Cc2c(CO)cnc(C)c2O3)c1	52%
Cc1ccc(C(=O)NC[C@H]2O[C@@H](CC(=O)N3CCc4ccccc43)[C@H](O)[C@@H]2O)cc1	i
CN(C)Cc1ccc(-c2cc3c(ccn3Cc3ccncc3)c(N3CCOCC3)n2)cc1	11µM*
OC1CCOC2(CCN(Cc3ccccc3OC(F)(F)F)CC2)C1 (stereo not given)	5.6µM*
COc1ccc(OC)c(NC(=O)CC2CCOCC2)c1	39%
CN1CC2(CCN(CC3CC3)CC2)CC1C(=O)N1CCOCC1 (stereo not given)	26%
Cc1ccc(-n2ncc(C(=O)N3CCN(c4cccc(C)c4)C(C)C3)c2C2CCN(C(=O)OC(C)(C)C)CC2)cc1 (stereo not given)	4.5µM*
COCCN1CCNc2nc(COc3ccc(Cl)cc3OC)n(Cc3ccccc3)c2C1=O	i
Cn1cccc1C(=O)N1CCCN(C(=O)C2CC2)C(c2ccccc2)CC(=O)NCC1 (stereo not given)	-3%
CCNC(=O)[C@@H]1C[C@H](NC(=O)CCc2ccccc2F)CN1C1CCCC1	i
SMILES	Pf Dd2 growth
CC(C)(C)CC(=O)N1CC[C@@H](CC(=O)O)[C@@H](CCN2CCN(c3cccc(C(F)(F)F)c3)CC2)C1	i
O=C(CCc1ccc(O)cc1)N1CCC2(CCNCC2)CC1	14%
Cc1noc(C)c1-c1cc2c(cc(-c3ccccc3)n2C)c(N2CCOCC2)n1	-23%[44.1 µM]
Cc1cccc(CNC(=O)c2ccc(Cn3c(SCc4cccc(F)c4)nc4cccnc43)cc2)c1	i
Cc1ccc(CN2CCSc3ccc(C(=O)NCc4ccc(OC(C)C)cc4)cc32)cc1	-24%
CN(Cc1ccccc1OC(F)(F)F)Cc1cccn1C	-10%[44.1 µM]
CCC(=O)N1CCC(Oc2ncccc2C(=O)N2CCOCC2)C1 (stereo not given)	12%
O=C(Nc1ccc(F)c(Cl)c1)N(Cc1ccc2c(c1)OCO2)C1CCN(Cc2ccccc2)CC1	8.9µM*
O=C1NC(=NC2CCCCC2)C2(CCN(CC3CCCCC3)C2)N1c1cc(F)cc(F)c1 (stereo not given)	5µM*
COc1ccc(Nc2ccc3nnc(-c4ccc(C)cn4)n3n2)cc1	-11%[44.1 µM]
CNC(=O)[C@@H]1CN(C(=O)CCc2cccc(OC)c2)C[C@H]1CO	4%
O=C1NC(=NC2CCCCC2)C2(CCN(Cc3ccsc3)C2)N1c1cc(F)cc(F)c1 (stereo not given)	6%
CCS(=O)(=O)N1CCC2(CC1)CN(C1CCC1)CC2COC (stereo not given)	-21%
c1cncc(C2=NOC3(CCN(CC4CCCCC4)CC3)C2)c1	22%
O=C(c1ccccc1)N1CCC(Oc2nccnc2N2CCOCC2)C1 (stereo not given)	-1%
COc1cc(N2CCC(CO)(Cc3ccccc3C(F)(F)F)CC2)ncn1	-17%
Cc1ccccc1Nc1sc(C(=O)c2ccc3c(c2)OCO3)c(N)c1S(=O)(=O)c1ccccc1	-17%
CC(C)(C)C(=O)Nc1nc2c(s1)C[C@@H]1[C@](C)(CO)[C@H](O)CC[C@@]1(C)[C@@H]2CC(=O)NCCN1CCOCC1	12%
CC(=O)c1sccc1-c1cc(NCc2ccccn2)nc2[nH]ccc12	-28%
CN1CCC2(CCC1=O)CN(Cc1nc(C(N)=O)no1)CCN2C (stereo not given)	-13%
Cc1cn2nc(C(=O)NC3CCCCC3)cc2c(N2CCCC2)n1	10µM*
Cc1ncc(CO)c2c1Oc1nc(-c3ccc(Cl)cc3)nc(SCC(=O)N3CCCCC3)c1C2	3.2µM*
CCCN1CCC2(Cc3ccccc3CN(C(=O)C(C)C)C2)C1 (stereo not given)	8.9µM*
COc1ccccc1NC(=O)C1=C(C)Nc2nnnn2C1c1ccc(C(F)(F)F)cc1 (stereo not given)	-16%
O=C(CCS(=O)(=O)c1ccccc1)N(Cc1cccnc1)c1nc2ccc(F)cc2s1	i
SMILES	Pf Dd2 growth
C[C@@H](NS(C)(=O)=O)c1onc(-c2cccnc2)c1C(=O)O	i
CCC1(N2CCN(S(=O)(=O)c3ccc(F)c(C)c3)CC2)CCN(S(C)(=O)=O)C1 (stereo not given)	-12%
COc1ccc(-c2nn(-c3ccccc3C)cc2CN2CCCOCC2)cc1F	i
COc1ccc(NC(=O)[C@@H]2C[C@H](c3ccc(F)cc3)N(Cc3csc(C)n3)C2)cn1	-21%[44.1 µM]
CCOc1ccccc1NC(=O)Cn1c(=O)n(Cc2ccccc2)c(=O)c2c3c(sc21)CN(C(C)=O)CC3	-21%
CCCS(=O)(=O)N1CC(c2noc(C3CCCN3CC3CC3)n2)C1 (stereo not given)	-16%
CS(=O)(=O)N1CCC(C2CCN(C(=O)C3CC=CC3)C2)CC1 (stereo not given)	-3%
COC(=O)C1=C(C)N=C2SC=C(CC(=O)Nc3cc(C)cc(C)c3)N2C1c1ccccc1OC (stereo not given)	7.1µM*
C=CCN1CC2(CCC1=O)CCN(Cc1cccc(C#N)c1)CC2	-23%
COc1ccc(NC(=O)c2ccc3c(c2)N(C)C2CCCCCN2C3=O)cc1F (stereo not given)	i
COc1ccc(CN2C(=O)[C@@H]3C[C@@H](O)CN3C3(CN(Cc4cnc[nH]4)C3)C2=O)cc1	-21%[44.1 µM]
CN(C(=O)Cc1c[nH]c2ccccc12)C1CCc2nn(CC3CC3)c(=O)n2CC1 (stereo not given)	-21%
CCCCn1cc(S(=O)(=O)c2ccc(C)cc2)c(=O)c2cc(F)c(N3CCCCC3)cc21	-7%
O=C(NCc1nnc2ccc(-c3ccc(Cl)cc3)nn12)c1cccc(Br)c1	-9%
C=CCC(=O)N1CCOC(CCCC(C)C)C1 (stereo not given)	-30%
Cc1noc(-c2ccc3c(c2)OCO3)c1C(=O)NCc1ccccc1	5%
